Consider eight molecules from PubChem BioAssay (NCATS).

Records with an inconclusive call do not appear. Unmarked numbers belong to inactive results. Active and inactive are the calls of the source. Calls come from the whole dose curve; as a rule, active = well fitted curve in the direction sought with a large enough effect; inconclusive = small, poorly fitted or top-dose-only effect, or another doubt; inactive = no such curve, though single readings can be large; an effect the other way counts as inactive or inconclusive.

The subject of assay [1] is HaCat. The assay is described as follows: Cytotoxic Profiling of Annotated Libraries Using Quantitative High-Throughput Screening (AID 1296008). Note: nearly all actives have a fitted effect of over 60% in size. The settings on record: Five cell lines viability, CellTiter-Glo ATP luminescence, 48-72 h; max response: stronger effect = lower value. An outline of the steps: (§1)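 Cytotoxicity was measured as CellTiter-Glo ATP luminescence, read after 10 min at room temperature. Compound treatment of the cells lasted 48 or 72 hr at 37 degrees Celsius in a qHTS format.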

Assay [2] has as its system NIH3T3. The assay is described as above. The settings on record: Five cell lines viability, CellTiter-Glo ATP luminescence, 48-72 h; max response: stronger effect = lower value. Put shortly: as §1
On the technique in general: In ATP-based viability assays light output follows the ATP content of the culture.

In assay [3] the test system is HACAT. The experiment in a line: qHTS assay to identify novel small-molecules to repurpose for Merkel cell carcinoma treatment (AID 1296009). Note: nearly all actives have a fitted effect of over 60% in size. As to conditions: MCC and control cell lines, CellTiter-Glo viability, 72 h; at 44.8 µM (top of the series) unless noted. An outline of the steps:
(§2)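 Cell viability, measured as CellTiter-Glo luminescence, was normalized between DMSO and no-cell wells. The cells had been exposed to 8- or 11-point compound dilutions for 72 hr at 37 degree celsius.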
In general terms: Quantitative high-throughput screening tests each substance at several concentrations.

Assay [4] concerns HEK293T. Described as above. The settings on record: MCC and control cell lines, CellTiter-Glo viability, 72 h; at 44.8 µM (top of the series) unless noted. Put shortly:
as §2

Assay [5] concerns MCC-13. The assay is described as above. As to conditions: MCC and control cell lines, CellTiter-Glo viability, 72 h; series mostly up to 46 µM. Put shortly:
as §2

The subject of assay [6] is MCC-26. Described as above. The settings on record: MCC and control cell lines, CellTiter-Glo viability, 72 h; series mostly up to 46 µM. Put shortly:
as §2

Assay [7] relates to MKL-1. The assay is described as above. The settings on record: MCC and control cell lines, CellTiter-Glo viability, 72 h; series mostly up to 46 µM. Put shortly:
as §2

For assay [8], the system named is MKL-2. Described as above. As to conditions: MCC and control cell lines, CellTiter-Glo viability, 72 h; series mostly up to 46 µM. Put shortly:
as §2

Assay [9] has as its system NIH3T3. The assay is described as above. The settings on record: MCC and control cell lines, CellTiter-Glo viability, 72 h; at 44.8 µM (top of the series) unless noted. An outline of the steps:
as §2

Assay [10] has as its system UISO. Described as above. As to conditions: MCC and control cell lines, CellTiter-Glo viability, 72 h; series mostly up to 46 µM. An outline of the steps:
as §2

Assay [11] has as its system WaGa. The description is as above. The settings on record: MCC and control cell lines, CellTiter-Glo viability, 72 h; series mostly up to 46 µM. An outline of the steps: as §2
Assay [12] relates to C33A. The assay is described as follows: Primary qHTS to identify gynecologic anti-cancer compounds using libraries of approved drugs and bioactive compounds (AID 1345084). Note: nearly all actives have a fitted effect of over 55% in size. As to conditions: Gynecologic cancer cell panel viability, ATPlite luminescence, 48 h; series mostly up to 57.5 µM. An outline of the steps: (§3)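 Cell viability after 48 h drug treatment, ATPlite luminescence readout; five doses.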

In assay [13] the test system is CAOV3. The description is as above. As to conditions: Gynecologic cancer cell panel viability, ATPlite luminescence, 48 h; series mostly up to 57.5 µM. Put shortly: as §3
Assay [14] concerns CASKI. The description is as above. The settings on record: Gynecologic cancer cell panel viability, ATPlite luminescence, 48 h; series mostly up to 57.5 µM. An outline of the steps: as §3
The subject of assay [15] is Es-2. Described as above. As to conditions: Gynecologic cancer cell panel viability, ATPlite luminescence, 48 h; series mostly up to 57.5 µM. An outline of the steps:
as §3

In assay [16] the test system is HeLa. The description is as above. As to conditions: Gynecologic cancer cell panel viability, ATPlite luminescence, 48 h; series mostly up to 57.5 µM. Put shortly: as §3
Assay [17] concerns Hek293T. The assay is described as above. The settings on record: Gynecologic cancer cell panel viability, ATPlite luminescence, 48 h, control line for the selectivity index; series mostly up to 57.5 µM. An outline of the steps: as §3
In assay [18] the test system is JEG-3. The description is as above. As to conditions: Gynecologic cancer cell panel viability, ATPlite luminescence, 48 h; series mostly up to 57.5 µM. Put shortly: as §3
The test system of assay [19] is OV90. The assay is described as above. The settings on record: Gynecologic cancer cell panel viability, ATPlite luminescence, 48 h; series mostly up to 57.5 µM. Put shortly: as §3
Assay [20] deals with KB-3-1. The experiment in a line: Cytotoxic Profiling of Annotated Libraries Using Quantitative High-Throughput Screening (AID 1296008). Note: nearly all actives have a fitted effect of over 60% in size. The settings on record: Five cell lines viability, CellTiter-Glo ATP luminescence, 48-72 h; max response: stronger effect = lower value. An outline of the steps: as §1
% is set by controls: 0 for no effect and ±100 for the full control effect; potency is the fitted concentration of half-maximal effect.

Turning to `COC(=O)/C=C(/C)N`, the molecule was classed as inactive in [1], in assay [2], in assay [3], in assay [4] and in assay [9]. Further, the Potency result in [5], in assay [6], in assay [7], in assay [8], in assay [10] and in [11] was “inactive” in each case. Also, the Potency result in [12], in assay [13], in assay [14], in assay [15], in [16] and in assay [17] was “inactive” in each case. Besides, the Potency result in assay [18] and in assay [19] was “inactive” each time.
Consider `CC(=O)[C@@]1(O)CC[C@H]2[C@@H]3C[C@H](C)C4=CC(=O)CC[C@]4(C)[C@H]3CC[C@@]21C`, for which the max response is -16.6% in [1] and -7.02% in [20]. Besides, the Potency result in assay [5], in [6], in assay [7], in assay [10], in assay [11] and in assay [12] was “inactive” throughout. Besides, the Potency entry in assay [13], in assay [14], in assay [15], in assay [16], in [17] and in [18] was “inactive” in each case. Moreover, the Potency result in assay [19] was “inactive”.
Turning to `CCCCCCCCCCCCCC[N+](C)(C)C`, the Potency was 5.96 µM (active) in [1]; 16.4 µM (active) in [20]; 23.7 µM (active) in [2]; 16.8 µM (active) in [6]; 1.19 µM (active) in [7]; 1.19 µM (active) in assay [8]. The Potency in [10] was 2.37 µM (active); in assay [11], 1.33 µM (active); in assay [14] it was 3.16 µM (active); in [15], 14.1 µM (active).
Take `CC[N+](CC)(CC)CCOC(=O)C(C1CCCC1)C1CCCC1`: the values for the max response in assay [1], in assay [20] and in [2] were -3.44%, 9.62% and -5.66%, respectively. Further, the Potency result in [5], in [6], in [12], in assay [13], in assay [15] and in assay [16] was “inactive” each time. Also, the Potency result in assay [17] and in assay [18] was “inactive” each time. The Potency in [7] is 11.9 µM (active); in assay [8], 5.96 µM (active); in assay [11] it was 9.44 µM (active).
On to `Cc1cccc(N(C)C(=S)Oc2ccc3c(c2)CCC3)c1`, for which the max response in [1] is -7.13%; in assay [20] it was -1.52%; in [2] it was -6.52%. Moreover, the Potency result in assay [5], in [6], in assay [7], in [8], in [10] and in assay [12] was “inactive” throughout. For the same molecule, the Potency result in [13], in assay [14], in assay [15], in assay [16], in [17] and in [18] was “inactive” in each case. Moreover, the Potency result in assay [19] was “inactive”.
Take `Cc1nn(-c2ccccc2)c(C)c1/C=N/N1CCN(Cc2ccccc2)CC1`: the max response in assay [1] is -14.9%; in [20], 8.96%; in assay [2], 3.85%. Besides, the Potency entry in assay [12], in [13], in assay [14], in [15], in [16] and in assay [17] was “inactive” in each case. Moreover, the Potency entry in assay [18] and in assay [19] was “inactive” throughout.
Consider `C[N+]1(CC2COC(c3ccccc3)(c3ccccc3)O2)CCCCC1` (configuration not stated), for which the max response in assay [1] is -14.4%; in assay [20], -21.8%; in assay [2], -38.8%. For the same molecule, the Potency entry in assay [5], in assay [6], in assay [7], in assay [10], in assay [11] and in assay [12] was “inactive” in each case. Moreover, the Potency result in assay [13], in assay [14], in [15], in [16], in [17] and in [18] was “inactive” throughout.
Turning to `O=[N+]([O-])c1nccn1CO[C@@H](CO)[C@H](O)CO`, the molecule was called inactive in assay [1] and in assay [3]. Besides, the max response in [20] is 2.05%. In addition, the Potency entry in assay [5], in assay [6], in assay [7], in assay [8], in [10] and in assay [11] was “inactive” in each case. For the same molecule, the Potency result in assay [12], in [13], in [14], in [15], in [16] and in assay [17] was “inactive” throughout. Further, the Potency result in assay [18] and in assay [19] was “inactive” each time.
